Results: PubChem BioAssay
Measured potencies and affinities stand elsewhere. Activity calls are given as the source filed them. Cut-off not given; nearly all actives show IC50 up to about 0.91 µM.

target: Calcium-dependent protein kinase 4 (Plasmodium falciparum (isolate 3D7)) (UniProt Q8IBS5); experiment: PfCDPK4 kinase inhibitors, biochemical, TCAMS library (AID 1159588); details: recombinant PfCDPK4, Kinase-Glo ATP depletion luminescence
Sequence (Q8IBS5 whole entry, looked up): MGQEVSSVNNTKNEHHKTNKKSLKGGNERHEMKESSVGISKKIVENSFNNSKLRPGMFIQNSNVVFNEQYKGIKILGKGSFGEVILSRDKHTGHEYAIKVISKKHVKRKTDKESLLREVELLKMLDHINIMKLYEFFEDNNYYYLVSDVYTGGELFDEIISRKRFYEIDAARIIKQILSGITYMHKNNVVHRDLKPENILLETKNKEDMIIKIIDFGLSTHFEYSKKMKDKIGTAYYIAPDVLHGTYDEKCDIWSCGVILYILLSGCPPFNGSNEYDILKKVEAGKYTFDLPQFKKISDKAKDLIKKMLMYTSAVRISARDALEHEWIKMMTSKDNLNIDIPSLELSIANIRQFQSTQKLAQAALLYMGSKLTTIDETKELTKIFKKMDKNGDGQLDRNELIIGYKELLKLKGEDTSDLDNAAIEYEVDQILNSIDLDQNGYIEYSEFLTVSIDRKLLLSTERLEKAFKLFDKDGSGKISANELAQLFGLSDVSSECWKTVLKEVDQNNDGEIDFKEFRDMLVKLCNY

outcome, inactive:
Cc1cc(C(=O)N[C@H]2CCN(Cc3ccc(OCCCN(C)C)cc3)C2)ccc1Br
Cc1cc(=O)[nH]c(-n2nc(C)cc2NC(=O)C(c2ccccc2)c2ccccc2)n1
N#Cc1ccc(CN2CCCN(Cc3cccc(NC(=O)c4ccc(Cl)c(Cl)c4)c3)CC2)cc1
O=C(Nc1ccncc1)c1cc(C(=O)Nc2ccncc2)cc([N+](=O)[O-])c1
Cc1cccc(NC(=O)NCc2ccccc2)n1
Cc1ccc2c(Cl)c(C(=O)N3CCCc4ccccc43)sc2c1
CS(=O)(=O)Nc1ccc2[nH]cc(C3CCN(CC(O)C4CCN(C(=O)/C=C/c5ccc(Cl)c(Cl)c5)CC4)CC3)c2c1 (stereo not given)
N#Cc1ccc(OCCN(Cc2ccccc2C(F)(F)F)c2ccc(C#N)c(C(F)(F)F)c2)cc1
Cc1cc(=O)c(-c2ccc(Oc3cccc(Cl)c3)cc2)c(C)[nH]1
COc1cc2nc(N3CCC(CNC(=O)c4ccc(-c5ccc(C(=O)N(C)C)cc5O)cc4)CC3)nc(N)c2cc1OC
CCN(CC)CCN(Cc1ccc(-c2ccc(C(F)(F)F)cc2)cc1)C(=O)Cn1c(CCc2cccc(F)c2F)nc(=O)c2sccc21
Cc1[nH]c(C)c(-c2ccc(-c3cccc(C(F)(F)F)c3)nc2)c(=O)c1Br
Cc1ccc(C(=O)Nc2ccc(Nc3ccnc4cc(-c5ccccn5)ccc34)cc2O)cc1
COC(=O)c1cccc(CNCc2cccc(-c3cccc(-c4nc5c(C)cccc5[nH]4)c3)c2)c1
O=C(NCCN1CCCC1)c1cccc(-c2ccc(-c3nc4ccc(F)cc4[nH]3)s2)c1
COC(=O)C(Cc1ccccc1)NC(=O)NC1CCN(c2ccnc(Nc3ccc(F)cc3)n2)C1 (stereo not given)
O=C(CSc1n[nH]c(-c2ccccc2Br)n1)c1c[nH]c2ccccc12
CN(C)CCN(C)Cc1ccc(-c2ccc(NC(=O)c3cccc(Cl)c3)cc2)cc1
COc1ccc(CCn2c(=N)c(C(=O)NCc3ccccc3)cc3c(=O)n4ccccc4nc32)cc1
CCOc1ccccc1NC(=O)Nc1ccc2c(c1)CCN(C1CCC1)CC2
O=C(Nc1cccc(C(F)(F)F)c1)c1cccc2[nH]c(C(F)(F)F)nc12
Cc1cc(C)c(O)c(-c2cc(C(=O)Nc3ccc(S(=O)(=O)N4CC(C)OC(C)C4)cc3)[nH]n2)c1 (stereo not given)
CCNc1cc(C)nc(Nc2ccc(NC(=O)c3cccs3)cc2)n1
CCOc1c(CNCCCNc2cc(=O)c3ccccc3[nH]2)cc(I)cc1OC
O=C(NCCN1CCCCC1)N1CCCN(c2ncnc3cc(-c4ccccc4)sc23)CC1
NC1CCN(Cc2ccc(-c3cccc(-c4nc5ccc(F)cc5[nH]4)c3)cc2)C1 (stereo not given)
Cc1cccc2[nH]c(-c3ccc(-c4ccc(CNCc5ccccc5)cc4)s3)nc12
COc1ccc2nc(/C=C/c3cccc4ccc(C)nc34)[nH]c2c1
CCOC(=O)c1c(C)n(-c2ccccc2)c2ccc(OC(=O)COc3ccc(Cl)cc3Cl)cc12
CCOc1ccc2c(NN=Cc3ccc(F)cc3)cc(C)nc2c1
CCCCCC(C)N=C(Nc1ccc(C#N)cc1O)Nc1ccccc1Br (stereo not given)
O=C(CCc1cccnc1)Nc1ccc(-c2cccc(-c3nc4ccc(F)cc4[nH]3)c2)cc1
COc1ccc2nccc(N3CCC(CCNCc4cc5c(cn4)OCCO5)CC3)c2c1
Cc1cccc2[nH]c(-c3ccc(-c4cccc(CN5CCC(CCN6CCCCC6)CC5)c4)s3)nc12
Cc1ccc(CN2CCN(c3cc4c(cc3Cl)CCN4C(=O)Cc3ccc(Cl)c(NC(=O)Nc4cccc(C#N)c4)c3)CC2)cc1
O=C(NC1CCCc2ccccc21)C1CCCN(C(=O)c2ccc(O)c(-c3ccc(Cl)c(Cl)c3)c2)C1 (stereo not given)
Nc1nc2ncn(COC(COCc3ccccc3)COCc3ccccc3)c2c(=O)[nH]1 (tested in a mixture with another compound)
CN1CCN(c2ccc(Nc3nc(N)c4ccn(C5CCC5)c4n3)cc2)CC1
CCCCCN1CCCC(CNS(=O)(=O)c2ccc(C(=O)Nc3ccc(C(F)(F)F)cc3)cc2)C1 (stereo not given)
CC(=O)Nc1ccc(OCCCCN(Cc2ccccc2C(F)(F)F)c2ccc(C(F)(F)F)c(C#N)c2)c(Cl)c1
